Only some compounds are listed: those with a hit (about 3.6% of all), similar ones and a draw of the others.
HepG2 tox = counter-screen for TGF-b inhibitors: cytotoxicity in HepG2 cells; HepG2 CAGA-GFP viability, ATP luminescence, 18 h; Potency, µM (series often up to 46.1 µM), usual class: cytotoxic; hit rate 0.76% among 410,000
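CellTiter-Glo luminescence gave cytotoxicity after 18 hours at 37 degrees C. The cells were HepG2 CAGA-GFP in 1% FBS DMEM, stimulated with 500 pg/mL TGF-beta after compound addition. %Activity was normalised to no-cell wells (complete cell-killing) and DMSO (no toxicity), and curves were fitted and classified.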
Nrf2 inh = Nrf2 pathway inhibition; hit rate 2.1% among 360,000; Potency, µM (doses to about 46 µM), usual class: inhibitors; AID 504444; A549 ARE-Fluc reporter, luciferase luminescence, 18-24 h; also: nearly all actives have a fitted effect of over 60% in size
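Nrf2 activity is the BugLite luminescence, read 15 min after reagent at room temperature, following CellTiter-Fluor cytotoxicity readout (30 min, 37C). Compound titrations were applied for 18-24 h to 5000 A549 ARE_Fluc cells/well in 5% FBS OPTI-MEM.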
TGFb inhibitor = blocks TGF-b signaling | HepG2 CAGA-GFP TGF-b/SMAD3 reporter, GFP fluorescence, 18 h; TGF-beta stimulated, 500 pg/mL final | Potency, µM (top dose mostly 46.1 µM), hits mostly inhibitors | hit rate 1.2% among 410,000; also: nearly all actives have a fitted effect of over 65% in size
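First, reporter cells (HEPG2 CAGA-GFP) rested 2 h at 37 degrees C. Next, compounds were pinned in and TGF-beta added to 500 pg/mL final. After 18 h, GFP was imaged per cell and summed per well.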
Nrf2 ARE act = Nrf2 pathway activation; AREc32 ARE-luciferase reporter (MCF7-derived line), luminescence, 24 h; Potency, µM (doses to about 46.1 µM), hits mostly activators; hit rate 0.31% among 410,000; AID 624171; also: nearly all actives have a fitted effect of over 65% in size
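AREc32 cells carrying an ARE-driven firefly luciferase reporter were seeded at 1000 cells/well in OPTI-MEM with 5% FBS, then exposed to compound for 24 hr at 37 deg C. Luminescence was read with Steady-Glo after 30 min at RT.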
A549 viability = A549 cytotoxicity, counter-screen for Nrf2 inhibitors; A549 ARE-Fluc cells, CellTiter-Fluor viability, 18-24 h; Potency, µM (titrated, usually from 46 µM), usual class: inhibitors; hit rate 0.16% among 390,000; AID 504648
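A549 ARE-Fluc cells in 5% FBS OPTI-MEM, 5000 cells/well, rested 2 h then exposed to compounds in concentration-response for 18-24 h at 37 °C. Viability by CellTiter-Fluor fluorescence (Ex 405/Em 525) after 30 min; luciferase luminescence (BugLite, 15 min, RT) read afterwards.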
Hits are given with their value; 0 = inactive; ? = inconclusive; - = no result shown; ! = repeats disagree; [ ] = another dose, or the depositor's remark. Calls follow the shape of the dose curve; as a rule, active = well fitted curve in the direction sought with a large enough effect; inconclusive = small, poorly fitted or top-dose-only effect, or another doubt; inactive = no such curve, though single readings can be large; an effect the other way counts as inactive or inconclusive.

SMILES | HepG2 tox | Nrf2 inh | TGFb inhibitor | Nrf2 ARE act | A549 viability
CCOC(=O)C1=C(COC(=O)C(CC)c2ccccc2)NC(=O)NC1C (stereo unspecified) | 0 | 0 | 0 | 0 | 0
CC(C)CC(N)c1csc(NC(=O)Nc2ccccc2C(C)(C)C)n1 (stereo unspecified) | 0 | - | 14.1µM | 0 | -
CN(c1ccc(C(=O)Nc2ccccc2C(=O)N2CCCC2)cc1)S(C)(=O)=O | 0 | - | 0 | 0 | 0
CCCCN(C)C(=O)Cn1ncc2c([nH]c3ccc(C)cc32)c1=O | 0 | ? | 0 | 0 | 0
N#Cc1cccc(N=c2ssnc2Cl)c1 | 0 | 0 | 0 | 0 | 0
Cc1sc(NC(=O)CN2CCCC2)nc1-c1ccc2c(c1)CCN2C(=O)c1cccc(F)c1 | 0 | 23µM | 0 | 0 | ?
O=C(NCc1ccc2c(c1)OCO2)c1nc(S(=O)(=O)Cc2ccccc2F)ncc1Cl | 15.8µM | 0 | 11.2µM | 0 | 0
COc1ccc(NC(=O)CC2SC(N3CCOCC3)=NC2=O)cc1OC (stereo unspecified) | 0 | 15µM | 0 | 0 | 0
CC1CCc2c(sc(NC(=O)CSc3ncn[nH]3)c2C#N)C1 (stereo unspecified) | 0 | 7.31µM | 0 | 0 | 0
COc1ccc2c(c1)CC/C(=C/c1ccncc1)C2=O | 0 | 0 | 0 | 22.4µM | 0
Cc1cccc(NC(=O)c2ccc([N+](=O)[O-])cc2Cl)n1 | 0 | 0 | 0 | 0 | 0
O=C1C(SCCO)=C(SCCO)C(=O)c2ccccc21 | 7.08µM! | 25.9µM | 3.16µM | 0 | ?
C(=C\c1ccccc1)/CN1CCN(C(c2ccccc2)c2nnnn2-c2ccc3c(c2)OCCO3)CC1 (stereo unspecified) | 0 | - | ? | 0 | -
Cc1ccc(S(=O)(=O)Nc2cc(C)cc(CCNC=O)c2C)cc1 | 0 | 0 | 0 | 0 | 0
CCOC(=O)c1c(C)[nH]c(C(=O)Nc2ccc(NC(C)=O)cc2)c1C | 0 | 8.2µM | 0 | 0 | 0
CCCc1sc(N/N=C/c2ccccn2)nc1-c1ccc(F)cc1 | 0 | ? | 11µM | 0 | ?
CC(=O)Oc1ccc(C(=O)Nc2cccc(-c3nnc(-c4ccco4)o3)c2)cc1 | 0 | 16µM | 0 | 0 | ?
Cn1cccc1C(=O)NC(=O)COC(=O)CNC(=O)CNC(=O)c1ccc(Cl)cc1Cl | 0 | ? | 0 | 0[9.22 µM] | 0
CCC(C)c1ccccc1NS(=O)(=O)c1cnn(CC)c1 (stereo unspecified) | 0 | 0 | 0 | 0 | 0
CC(=O)c1c(C)[nH]c(C(=O)CSc2nc3ccccc3n2C)c1C | 0 | 15µM | 0 | 0 | 0
Cc1ccc(N/C=C/C(=O)c2ccccc2)cc1Br | 0 | ? | 0 | 11µM | 0
CCOc1ccc(NC(=O)c2nc(S(=O)(=O)Cc3ccccc3F)ncc2Cl)cc1 | 6.3µM | ? | 3.2µM | ? | ?
CCN(CC)CCNc1ccc(C)c2sc3ccc(O)cc3c(=O)c12 | 14µM | ? | ? | 0 | 0
N#Cc1c(N2CCCC(O)C2)nc(N)c2c(N)nc3c(c12)CC(=O)N3C12CC3CC(CC(C3)C1)C2 (stereo unspecified) | 0 | ? | 0 | 0 | ?
O=C(CCl)Nc1cccc(S(=O)(=O)NC2=NCCCCC2)c1 | 11µM | 21µM | ? | ? | 0
SMILES | HepG2 tox | Nrf2 inh | TGFb inhibitor | Nrf2 ARE act | A549 viability
COC(=O)[C@H](C)N(Cc1ccc(Cl)c(Cl)c1)S(=O)(=O)CCN1CCN(c2ccccc2)CC1 | 0 | ? | 11µM | 0 | 0
CCc1ccc(CNC(=O)c2ccc3nc(SCc4ccc(F)cc4)n(C)c3c2)cc1 | 0 | ? | ? | 0 | 0
CCOc1ccc(N(Cc2ccccc2)C(=O)c2nc(SC)ncc2Cl)cc1 | 0 | ? | ? | 0 | 0
Cc1ccc(-c2nn3c(C)nnc3s2)cc1NC(=O)c1ccc(-c2ccc(Cl)cc2Cl)o1 | 0 | ? | ? | 0 | 21µM
COc1ccc(NC(=O)C2CCCN(c3ncnc4onc(C)c34)C2)cc1OC (stereo unspecified) | 0 | - | 0 | 0 | 0
Cc1ccccc1S(=O)(=O)Cc1ccc(C(=O)NC(C)c2ccc3c(c2)OCCO3)o1 (stereo unspecified) | 0 | 0 | 0 | 0 | 0
Cc1ccc(NC(=O)CN2CCN(C(=O)c3ccco3)CC2)cc1 | 0 | 0 | 0 | 0 | 0
O=C(c1ccccc1F)N1CCN(c2cccc(C(F)(F)F)c2)CC1 | 0 | 18µM | 0 | 0 | ?
Cc1ccnc(N2CCC(C(=O)Nc3cccc(C(F)(F)F)c3)CC2)n1 | 0 | 13µM | 0 | 0 | -
Cc1ccc(S(=O)(=O)N2CCCC2CNC(=O)C(=O)Nc2ccc(F)cc2F)cc1 (stereo unspecified) | 0 | 0 | 0 | 0 | 0
NC(=O)N/N=C/c1c(O)ccc2oc3c(c12)CCCC3 | 0 | 0 | 10µM | 0 | 0
O=C(/C=C/c1cccc([N+](=O)[O-])c1)c1ccco1 | 0 | 0 | 0 | 0 | ?
CCCCC1(O)CC(C(F)(F)F)=NN1C(=O)COc1ccccc1 (stereo unspecified) | 0 | 16µM | 0 | 0 | ?
COC(=O)[C@H](NC(=O)c1cc(-c2ccccc2)nc2ccccc12)c1ccccc1 | 0 | 0 | 0 | 0 | 0
CCOC(=O)c1ccc(NC(=O)Cn2nc(SC)c(S(=O)(=O)c3ccc(Cl)cc3)c2N)cc1 | 0 | ? | 5.01µM | 0 | 0
Cn1nc(C(F)(F)F)c(/C=N/OC(=O)c2ccccc2Cl)c1SCc1ccc(Cl)cc1 | 0 | 21µM | 0 | 0 | ?
CCN1CCN(C(=O)c2cc(S(=O)(=O)N3CC(C)CC(C)C3)ccc2Cl)CC1 (stereo unspecified) | 0 | 0 | 0 | 0 | 0
Cc1cccc(-c2nc(CC(=O)Nc3cccc(S(=O)(=O)NC4=NCCC4)c3)cs2)c1 | 0 | 0 | 0 | 0 | 0
O=C(Nc1ccccc1)c1nc(S(=O)(=O)Cc2ccccc2F)ncc1Cl | 7.08µM | - | 3.16µM | - | -
COc1ccc(/C=C/c2sc3ccccc3[n+]2CCCCI)cc1OC | 0 | - | 0 | - | -
CC(C(=O)N1CCCc2c1c(=O)oc1ccc(O)cc21)N1CCc2ccccc2C1 (stereo unspecified) | 0 | - | 0 | 0 | 0
COc1ccc(-c2cc(-c3c(O)c(OC)c4occc4c3OC)[nH]n2)cc1 | 0 | ? | ? | 0 | ?
CN(Cc1cccc(F)c1)C(=O)c1ccc(S(=O)(=O)N2CCCCCC2)cc1 | 0 | 23µM | ? | 0 | 0
CCN(CC)CCNc1ccc(CO)c2oc3cc(Cl)ccc3c(=O)c12 | 0 | - | 0 | 0 | -
Cc1ccc(C)c(N2CCN(C(=O)c3ccc(CS(=O)Cc4cccc(Cl)c4)o3)CC2)c1 (stereo unspecified) | 0 | 18.4µM | ? | 0 | 0
SMILES | HepG2 tox | Nrf2 inh | TGFb inhibitor | Nrf2 ARE act | A549 viability
Cc1cc(=O)[nH]c(N/N=C/c2ccccc2C(F)(F)F)n1 | 0 | 0 | 0 | 0 | 0
Nn1c(COc2ccc(Cl)cc2)nc2ccccc2c1=O | 0 | ? | 0 | 0 | 0
CC1CCN(C(=O)c2[nH]cnc2C(=O)N[C@@H](C)C(=O)OCc2ccccc2)CC1 | 0 | 0 | 11µM | 0 | 0
Cc1ccc(Oc2ccc(C(F)(F)F)cc2[N+](=O)[O-])c([N+](=O)[O-])n1 | 22.4µM | 0 | 0 | 0 | 0
C#CCSc1nc(-c2ccccc2)cc(C(F)(F)F)c1C#N | 0 | 0 | 0 | 8.9µM | 0
CC(=O)N1CCOc2ccc(S(=O)(=O)N3CCC(C(=O)Nc4ccc(C)c(C)c4)CC3)cc21 | 0 | 16µM | 0 | 0 | 0
CCN(CC(=O)Nc1ccc(NC(C)=O)cc1)c1ccc(C(F)(F)F)cn1 | 3.5µM | ? | 0 | 0 | 0
CCn1c(SCCN2CCCCC2)nnc1-c1ccc(S(=O)(=O)N2CCOCC2)cc1 | 0 | 0 | 0 | 0 | 0
